Only some compounds are listed: those with a hit (about 5.1% of all), similar ones and a draw of the others.
JMJD2E inh: JMJD2E (human) inhibition; Potency, µM (titrated, usually from 57.1 µM), most hits filed as inhibitors; 230,000 compounds, 1.6% hits; B2RXH2; JMJD2E catalytic domain, FDH-coupled NADH fluorescence (FDH is formaldehyde dehydrogenase); further: nearly all actives have a fitted effect of over 50% in size
Target sequence (B2RXH2 1-337 limits assumed): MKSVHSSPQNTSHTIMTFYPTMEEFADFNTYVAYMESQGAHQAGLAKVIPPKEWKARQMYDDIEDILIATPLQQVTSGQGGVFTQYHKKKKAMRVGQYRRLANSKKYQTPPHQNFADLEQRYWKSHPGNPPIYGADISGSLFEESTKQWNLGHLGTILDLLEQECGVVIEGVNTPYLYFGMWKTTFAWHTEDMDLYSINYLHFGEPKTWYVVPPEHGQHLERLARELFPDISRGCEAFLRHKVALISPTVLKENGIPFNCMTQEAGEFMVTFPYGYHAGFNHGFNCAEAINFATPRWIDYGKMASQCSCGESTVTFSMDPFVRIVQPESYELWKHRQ
Tau fluor cs: counter-screen for tau fibril formation inhibitors; Potency, µM (top dose mostly 57.7 µM); AID 1463; tau K18 P301L Alexa594 fluorescence, heparin fibrillization; 280,000 compounds, 0.93% hits; further: nearly all actives have a fitted effect of over 55% in size
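Human K18 P301L tau (15 uM unlabeled plus 0.24 uM Alexa 594-labeled, final) in 100 mM sodium acetate pH 7 was mixed with compound and 20 uM heparin and incubated 6 hr at 37 C.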
PNC inhibitor: blocks assembly of the perinucleolar compartment; activity change (PNC), negative = inhibition, % at 10 µM; 140,000 compounds, 3.1% hits; PC3M PTB-GFP, PNC prevalence imaging, 16 h; stronger effect = lower value;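 active means readout at or below -70, meaning at least 70% loss of cells showing the perinucleolar compartment, a nuclear body marking cancer cells; inconclusive means readout between -30 and a set limit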
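Compounds are pinned in duplicate onto adhered PC3M cells stably expressing GFP-tagged PTB and incubated 16 h at 37 C. Cells are then fixed, nuclei stained with Hoechst, and PNC-positive cells counted.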
NPSR antagonist: antagonists of human neuropeptide S receptor cAMP signaling; CHO-NPSR cells, cAMP TR-FRET, antagonist mode; Potency, µM (top dose mostly 38.3 µM), usual class: inhibitors; 220,000 compounds, 1% hits; AID 1461; further: nearly all actives have a fitted effect of over 50% in size
Tau fibril ThT: tau fibrillization inhibition (ThT binding) | recombinant tau K18 P301L, heparin-induced fibrillization, ThT fluorescence | 270,000 compounds, 2.1% hits | AID 1460 | Potency, µM (doses to about 57.4 µM), usual class: inhibitors; further: nearly all actives have a fitted effect of over 55% in size
Target sequence (P10636 561-689 P618L limits assumed): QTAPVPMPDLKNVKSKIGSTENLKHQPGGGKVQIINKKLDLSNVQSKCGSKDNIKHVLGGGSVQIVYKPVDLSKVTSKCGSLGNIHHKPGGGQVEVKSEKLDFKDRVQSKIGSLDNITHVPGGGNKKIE
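ThT emission at 510 nm, taken 1 hr after adding 30 uM dye, quantifies aggregates formed when 20 uM heparin acts on human tau K18 P301L for 6 hr at 37 C.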
Tau FP inhib: inhibitors of human tau fibril formation; Potency, µM (titrated, usually from 57.7 µM), usual class: inhibitors; K18 P301L tau heparin fibrillization, Alexa594 FP, 6 h; AID 1468; P10636; 280,000 compounds, 0.39% hits; further: nearly all actives have a fitted effect of over 55% in size
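Compound effects on tau fibrillization are measured by Alexa 594 fluorescence polarization (ex 555, em 632 nm). K18 P301L tau is used at 15 uM with 0.24 uM labeled tracer, and 20 uM heparin induces aggregation over 6 hr at 37 C.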
Tau TEM fibril: Blocks tau fibril formation, electron microscopy; recombinant tau K18 P301L fibrillization, TEM grading; stronger effect = higher value; 45 compounds, 70% hits; AID 1719; fibril grade (0 = clumped fibrils, 4 = only tiny pieces) (test concentration not listed); shares compounds with Tau fibril ThT;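 active means compounds whose electron micrographs showed tau fibrils broken into shorter filaments or fragments, graded high on fibril breakup; inconclusive means micrographs gave an unclear fibril picture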
tau sediment: inhibitors of human tau fibrillization, sedimentation test; shares compounds with Tau fibril ThT; recombinant tau K18 P301L (four-repeat tau fragment), sedimentation SDS-PAGE densitometry; inhibition, % at 100 µM; 110 compounds, 50% hits; AID 1720; in the data active means inhibition above about 40%; inconclusive means no clear call, values can overlap the other calls; inactive means below about 18%
Numbers stand for hits; n = inactive; u = inconclusive; x = not tested or not shown; [ ] = another dose, or the depositor's remark. Unless noted, the call rests on the fitted dose curve; in most records, active means well fitted curve in the direction sought with a large enough effect; inconclusive means small, poorly fitted or top-dose-only effect, or another doubt; inactive means no such curve, though single readings can be large; an effect the other way counts as inactive or inconclusive.

SMILES | JMJD2E inh | Tau fluor cs | PNC inhibitor | NPSR antagonist | Tau fibril ThT | Tau FP inhib | Tau TEM fibril | tau sediment
C/C(CCCO)=N/Nc1ccc([N+](=O)[O-])cc1[N+](=O)[O-] | n | n | x | n | u | n | x | x
CC(C)Cn1c(O)c(/C=C2\C=NN=C2c2ccccc2)sc1=S | n | n | u | n | n | 20µM | x | n
O=C(Nc1ccccc1)Nc1ccccc1 | n | n | x | x | n | n | x | n
COc1ccc2[nH]c(=O)c(CNc3ccccc3OC)cc2c1 | u | u | x | n | 7.9µM | 10µM | u | 61
Cc1nc2c(C(=O)NCCc3ccccc3)c[nH]n2c(=O)c1Cc1ccccc1F | x | n | x | x | u | n | x | x
CCOc1ccccc1NS(=O)(=O)c1ccc2[nH]c3c(c2c1)CCCCC3 | x | u | x | x | n | n | x | x
COc1ccc(CNC(=O)Cn2nc(C)n3cccc3c2=O)cc1 | x | n | x | x | n | u | x | n
O=C(O)CC1S/C(=N/N=C/c2ccc(-c3ccccc3[N+](=O)[O-])o2)NC1=O (stereo unspecified) | n | n | n | n | 2.2µM | u | 4 | 58
Cn1ncc(Cl)c1C(=O)Nc1cccc(Cl)c1 | n | n | n | n | 13µM | u | 3 | 93
Cc1ccc(C(=O)Nc2nc(=O)n(C(=O)C3CC3)s2)cc1 | n | n | u | u | 8.9µM | u | u | 49
CC(/C=C1\SC(=S)N(NC(=O)c2cccc(O)c2)C1=O)=C\c1ccccc1 | u | 14µM[quencher] | n | n | 7.1µM | 14µM | n | u
CC(C)c1ccc(NS(=O)(=O)c2ccc3[nH]cc(C(=O)NCCc4ccccc4)c(=O)c3c2)cc1 | x | n | x | x | n | u | x | n
Cc1ccc(-c2ccc(/C=N/N=C3/NC(=O)C(CC(=O)O)S3)o2)c([N+](=O)[O-])c1 (stereo unspecified) | n | n | n | n | 10µM | u | u | u
Cc1ccc(Cc2cnc(NC(=O)c3ccco3)s2)cc1 | u | u | n | n | n | n | x | x
COc1ccc2oc(-c3ccc(NC(=O)c4ccc(N5CCOCC5)c([N+](=O)[O-])c4)cc3)nc2c1 | n | n | u | n | 2.8µM | n | n | n
Cn1c(=O)c2c(SCC(N)=O)nc(CC(C)(C)C)nc2n(C)c1=O | n | n | u | n | n | n | x | x
CN(C)CCCN1c2ccccc2Sc2ccccc21 | u | n | n | u | u | n | x | x
COC(=O)c1c(NC(=O)CCCOc2ccc(C(C)(C)C)cc2)sc2c1C(C(=O)OC)CC2 (stereo unspecified) | x | u | x | x | 8.9µM | u | n | u
COc1ccc(-c2cc(C)no2)cc1S(=O)(=O)Nc1cccc(C(F)(F)F)c1 | x | n | x | x | n | u | x | x
COc1ccc(N2CCN(C(=O)CS(=O)(=O)c3cccc4nsnc34)CC2)cc1 | x | n | x | x | n | n | x | x
COc1ccc(-c2nc3ccccc3n3c(-c4ccc(OC)cc4)c4c(=O)n(C)c(=O)n(C)c4c23)cc1 | x | n | x | x | u | n | x | x
Cc1ccc(C2=NNC(=Nc3ccc(F)cc3)SC2)cc1 | n | u | x | n | 16µM | n | 3 | u
CN(C(=S)Nc1cccnc1)c1ccc(O)cc1 | u | u | n | n | 2µM | 3.2µM | 2 | 51
CCOC(=O)c1c(-c2ccccc2)csc1NC(=O)c1nc(SCC)ncc1Cl | x | n | x | x | n | n | x | x
COc1cccc(NC(=O)C(Cc2ccccc2)N2Cc3ccccc3C2=O)c1 (stereo unspecified) | x | n | x | x | n | n | x | x
SMILES | JMJD2E inh | Tau fluor cs | PNC inhibitor | NPSR antagonist | Tau fibril ThT | Tau FP inhib | Tau TEM fibril | tau sediment
CC(=O)Nc1nc(S(=O)(=O)c2ccc(C)cc2)c(Cl)s1 | n | n | u | n | n | n | x | x
CCS(=O)(=O)N1CCC(n2c(C(F)(F)F)nc3cccnc32)CC1 | x | n | x | x | n | n | x | x
Cc1cccc(-c2nc(=S)c3c(n2Cc2ccco2)CCCC3)c1 | n | n | u | u | n | n | x | x
NC(=S)N/N=C/c1ccc2ccccc2c1 | n | n | n | n | n | n | x | x
Cc1ccc(SCc2cc(=O)n(C)[nH]2)cc1 | u | u | x | n | 2.2µM | u | x | n
COc1ccc(Nc2nc(-c3sc(NC(C)=O)nc3C)cs2)cc1 | n | u | n | n | 13µM | n | 3 | 42
Cc1ccc(N(C)S(=O)(=O)c2nnc(NC(=O)C3CCCCC3)s2)cc1 | x | n | x | x | n | u | x | n
OCc1ccnc2c(O)cccc12 | u | u | n | n | u | n | x | x

Assay outcomes: PubChem, National Center for Advancing Translational Sciences (NCATS)
